In PubChem BioAssay (NCATS) one finds Potency and activity, negative = cell killing data, which are given here for five compounds.

The subject of assay [1] is MCC-26. As to the kind of experiment: qHTS assay to identify novel small-molecules to repurpose for Merkel cell carcinoma treatment (AID 1296009). Further: nearly all actives have a fitted effect of over 60% in size. As to conditions: MCC and control cell lines, CellTiter-Glo viability, 72 h; series mostly up to 46 µM. The procedure, abridged:
(§1)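 72 hr, 37 degree celsius; NPC 8-pt / MIPE 11-pt dose response; compound pinned in DMSO; CellTiter-Glo, 10 min RT, luminescence; normalized to no-cell and DMSO controls.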

Assay [2] has as its system MKL-1. The description is as above. As to conditions: MCC and control cell lines, CellTiter-Glo viability, 72 h; series mostly up to 46 µM. The procedure, abridged:
as §1
(In ATP-based viability assays light output follows the ATP content of the culture.)

Assay [3] deals with MKL-2. Described as above. As to conditions: MCC and control cell lines, CellTiter-Glo viability, 72 h; series mostly up to 46 µM. The procedure, abridged:
as §1

Assay [4] relates to UISO. The description is as above. To be noted: MCC and control cell lines, CellTiter-Glo viability, 72 h; series mostly up to 46 µM. The method in brief:
as §1

Assay [5] concerns WaGa. The assay is described as above. As to conditions: MCC and control cell lines, CellTiter-Glo viability, 72 h; series mostly up to 46 µM. The procedure, abridged: as §1
Assay [6] has as its system C33A. Nature of the assay: Primary qHTS to identify gynecologic anti-cancer compounds using libraries of approved drugs and bioactive compounds (AID 1345084). Further: nearly all actives have a fitted effect of over 55% in size. To be noted: Gynecologic cancer cell panel viability, ATPlite luminescence, 48 h; series mostly up to 57.5 µM. The procedure, abridged:
(§2)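 48 h compound exposure at 37 C, 5% CO2; five-point qHTS. ATPlite luminescence readout of cell ATP.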

For assay [7], the system named is CAOV3. Described as above. To be noted: Gynecologic cancer cell panel viability, ATPlite luminescence, 48 h; series mostly up to 57.5 µM. The method in brief:
as §2

The test system of assay [8] is CASKI. The assay is described as above. To be noted: Gynecologic cancer cell panel viability, ATPlite luminescence, 48 h; series mostly up to 57.5 µM. The method in brief: as §2
For assay [9], the system named is Es-2. The description is as above. To be noted: Gynecologic cancer cell panel viability, ATPlite luminescence, 48 h; series mostly up to 57.5 µM. The procedure, abridged: as §2
The subject of assay [10] is HeLa. The assay is described as above. As to conditions: Gynecologic cancer cell panel viability, ATPlite luminescence, 48 h; series mostly up to 57.5 µM. The procedure, abridged: as §2
The test system of assay [11] is Hek293T. The description is as above. To be noted: Gynecologic cancer cell panel viability, ATPlite luminescence, 48 h, control line for the selectivity index; series mostly up to 57.5 µM. The method in brief:
as §2

Assay [12] has as its system JEG-3. The assay is described as above. As to conditions: Gynecologic cancer cell panel viability, ATPlite luminescence, 48 h; series mostly up to 57.5 µM. The procedure, abridged:
as §2

The subject of assay [13] is OV90. The assay is described as above. To be noted: Gynecologic cancer cell panel viability, ATPlite luminescence, 48 h; series mostly up to 57.5 µM. The procedure, abridged:
as §2

Assay [14] has as its system PA-1. The description is as above. To be noted: Gynecologic cancer cell panel viability, ATPlite luminescence, 48 h; series mostly up to 57.5 µM. The procedure, abridged: as §2
The test system of assay [15] is SKOV3. The description is as above. As to conditions: Gynecologic cancer cell panel viability, ATPlite luminescence, 48 h; series mostly up to 57.5 µM. The procedure, abridged: as §2
Assay [16] has as its system Tov-21-G. The description is as above. To be noted: Gynecologic cancer cell panel viability, ATPlite luminescence, 48 h; series mostly up to 57.5 µM. The method in brief:
as §2

Assay [17] has as its system Tov112D. The description is as above. To be noted: Gynecologic cancer cell panel viability, ATPlite luminescence, 48 h; series mostly up to 57.5 µM. The method in brief:
as §2

Assay [18] can be described thus: Drug repurposing screens with cells derived from glioblastoma tumor samples (AID 1345199). Further: nearly all actives have a fitted effect of over 40% in size. As to conditions: GBM patient neurospheres viability, ATP luminescence, 48 h. The procedure, abridged:
(§3)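 Four patient lines of CD133+ GBM neurospheres were screened at several concentrations; hits were retested in those lines plus three slower-growing GBM lines, using 48-hour treatment and ATP-based viability.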

Assay [19] has as its system astro. The assay is described as above. To be noted: viability, ATP luminescence, 48 h; series mostly up to 45.9 µM. The method in brief: as §3
Setting [20] is: at 45.9 µM (top of the series), tumour line B.
Setting [21] is: at 45.9 µM (top of the series), tumour line D.
Setting [22] is: at 46.1 µM (top of the series), tumour line C.

Several values for one entry are separate records, joined by “and”; a condition that tells them apart may be missing. Equal values may be shown once. Inconclusive results are not listed. The source holds several records for some structures; these can differ, active in one and inactive in another. Activity calls are given as the source filed them. The call rests on the fitted dose curve; in most records, active means well fitted curve in the direction sought with a large enough effect; inconclusive means small, poorly fitted or top-dose-only effect, or another doubt; inactive means no such curve, though single readings can be large; an effect the other way counts as inactive or inconclusive.
On the % scale 0 is the no-effect control and ±100 the full control effect; potency means the concentration at half of the fitted maximal effect.

As to `CC(C)Cn1cnc2c(N)nc3ccccc3c21`, the Potency entry in [1], in assay [2], in assay [3], in assay [4], in [6] and in assay [7] was “inactive” throughout. Further, the Potency entry in assay [8], in assay [9], in assay [10], in [11], in assay [12] and in assay [13] was “inactive” each time. Besides, the Potency entry in assay [14], in [15], in [16] and in assay [17] was “inactive” throughout. Further, the Potency result in [5] was “inactive and 20.9 µM (active)”. Also, in [18] (setting [20]), the activity, negative = cell killing is -23.5% (inactive).

Consider `CCC(C)(C)c1ccc(CC(C)CN2C[C@@H](C)O[C@@H](C)C2)cc1` (stereo partly specified), for which the Potency entry in assay [1], in assay [2], in [3], in assay [4], in assay [5] and in [6] was “inactive” throughout. In addition, the Potency result in [7], in assay [8], in [9], in assay [11], in assay [12] and in assay [13] was “inactive” in each case. Besides, the Potency entry in [14], in [15], in assay [16] and in [17] was “inactive” throughout.

For the compound `CCCc1cc(C(N)=S)ccn1`, the Potency result in assay [1], in assay [2], in assay [3], in assay [4], in [5] and in assay [6] was “inactive” throughout. Moreover, the Potency result in assay [7], in [8], in [9], in assay [10], in [11] and in [12] was “inactive” each time. Moreover, the Potency result in assay [13], in [14], in assay [15], in [16], in assay [17] and in [19] was “inactive” in each case. Further, the values for the activity, negative = cell killing in [18] (setting [20]), in [18] (setting [21]) and in assay [18] (setting [22]) were -7.71% (inactive), -14.3% (inactive) and 5.43% (inactive), respectively.

For the compound `CN(C)c1ccc(C(=C2C=CC(=[N+](C)C)C=C2)c2ccc(N(C)C)cc2)cc1`, the Potency in [1] was 7.5 µM (active) and 4.69 µM (active); in [2] it was 0.118 µM (active); in [3], 94.4 nM (active) and 11.8 nM (active); in [4] it was 841 nM (active) and 187 nM (active); in assay [5], 596 nM (active) and 296 nM (active); in [6], 10 µM (active). Besides, the Potency is 1.41 µM (active) in assay [7]; 1.12 µM (active) in [8]; 1.78 µM (active) in [9]; 2 µM (active) in [10]; 14.1 µM (active) in assay [12]; 0.447 µM (active) in assay [14]. In addition, the Potency in assay [15] was 0.316 µM (active); in assay [16], 1.78 µM (active); in assay [17] it was 2 µM (active); in assay [19] it was 2.51 µM (active).

As for `CC(C)(C#N)c1cc(Cn2cncn2)cc(C(C)(C)C#N)c1`, the Potency result in assay [1], in assay [2], in assay [3], in assay [4], in assay [5] and in assay [6] was “inactive” in each case. The Potency entry in assay [7], in assay [8], in assay [9], in assay [10], in [11] and in assay [12] was “inactive” throughout. Further, the Potency entry in assay [13], in [14], in assay [15], in assay [16] and in [19] was “inactive” in each case. In addition, the results for the activity, negative = cell killing in [18] (setting [20]), in assay [18] (setting [21]) and in assay [18] (setting [22]) were -13.4% (inactive), -8.79% (inactive) and -3.92% (inactive), respectively.
